This is an account of results in PubChem BioAssay AID743025 (Vanderbilt Specialized Chemistry Center, 2013).

This assay addresses Muscarinic acetylcholine receptor M5 (Homo sapiens) (UniProt P08912). The assay is described as follows: inhibition of ACh-evoked M5 calcium signal – cell-based, single concentration, human M5 (AID 743025). Conditions: CHO-K1 hM5, ACh EC80 calcium flux, Fluo-4; at 10 µM; hits give low values. A general note: Calcium assays in cells follow changes in intracellular calcium, usually with a dye or a luminescent sensor.

A number with no mark means an inactive call. Active and inactive are the calls of the source.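 The calls were made as follows: active = IC50 below 10 µM at human M5 in a calcium flux test, acting as a negative modulator; inactive = the rest.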

Muscarinic acetylcholine receptor M5 (Homo sapiens), sequence (P08912 whole entry, looked up): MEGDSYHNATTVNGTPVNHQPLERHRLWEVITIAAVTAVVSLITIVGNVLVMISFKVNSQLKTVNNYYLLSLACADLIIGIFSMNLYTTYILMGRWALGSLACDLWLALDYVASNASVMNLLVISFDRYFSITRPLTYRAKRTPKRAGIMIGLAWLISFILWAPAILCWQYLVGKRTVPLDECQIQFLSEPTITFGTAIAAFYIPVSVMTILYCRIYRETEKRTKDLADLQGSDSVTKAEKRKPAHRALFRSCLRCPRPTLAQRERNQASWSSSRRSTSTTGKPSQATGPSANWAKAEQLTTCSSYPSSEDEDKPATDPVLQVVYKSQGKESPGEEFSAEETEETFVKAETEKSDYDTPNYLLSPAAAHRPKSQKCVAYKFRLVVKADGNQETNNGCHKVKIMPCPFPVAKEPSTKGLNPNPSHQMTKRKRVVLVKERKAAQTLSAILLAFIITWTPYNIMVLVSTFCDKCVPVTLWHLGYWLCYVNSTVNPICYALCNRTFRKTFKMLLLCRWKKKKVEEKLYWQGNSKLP

Regarding `O=C(c1ccccn1)N1CCN2C(=O)c3ccccc3C12c1ccccc1` (centres undefined), the activity remaining is 100%.

For the compound `Cc1cccc(C(=O)N2CCCN3C(=O)c4ccccc4C23c2ccc(Cl)cc2)c1` (centres undefined), the activity remaining was 72.9%.

Consider `O=C(c1ccc(F)cc1)N1CCCC1c1ccccc1` (centres undefined), for which the activity remaining was 87%.

In the case of `O=C(c1ccc(C(F)(F)F)cc1)N1CCN2C(=O)c3ncccc3C12c1ccccc1` (centres undefined), the activity remaining is 72.2%.

With `O=C(c1ccc(F)cc1)N1CCN2C(=O)c3ccccc3C12c1ccc(Cl)cc1` (centres undefined), the activity remaining was 78.8%.

In the case of `O=C(c1ccc(F)cc1)N1CCCN2C(=O)c3ccccc3C12c1ccc(Cl)cc1` (centres undefined), the activity remaining is 76%.

`O=C(c1ccccc1C(F)(F)F)N1CCN2C(=O)c3ccccc3C12c1ccccc1` (centres undefined): the activity remaining was 82.4%.

Regarding `O=C(c1cc(F)cc(F)c1)N1CCN2C(=O)c3ccccc3C12c1ccc(Cl)cc1` (centres undefined), the activity remaining was 3.53% (active).

On to `O=C(c1ccc(SC(F)(F)F)cc1)N1CCN2C(=O)c3ccccc3C12c1ccc(Cl)cc1` (centres undefined), for which the activity remaining was 4.43% (active).

Consider `COc1cccc(C(=O)N2CCN3C(=O)c4ccccc4C23c2ccc(Cl)cc2)c1` (centres undefined), for which the activity remaining was 17.5% (active).

For `O=C(Nc1cccc(Cl)c1)N1CCN2C(=O)c3ccccc3C12c1ccccc1` (centres undefined), the activity remaining is 83%.

With `O=C(c1ccc2c(c1)CCO2)N1CCN2C(=O)c3ccccc3C12c1ccc(Cl)cc1` (centres undefined), the activity remaining is 71.1%.

As to `O=C(c1ccccn1)N1CCN2C(=O)c3ncccc3C12c1ccccc1` (centres undefined), the activity remaining was 73.7%.

Take `O=C(c1cccc(C(F)(F)F)c1)N1CCN2C(=O)c3ncccc3C12c1ccccc1` (centres undefined): the activity remaining was 76.6%.

Take `O=C(c1cc(Cl)cc(Cl)c1)N1CCN2C(=O)c3ccccc3C12c1ccccc1` (centres undefined): the activity remaining was 5.4% (active).

On to `O=C1c2ccccc2C2(c3ccccc3)Nc3ccccc3N12` (centres undefined), for which the activity remaining is 81.8%.

Regarding `O=C(c1ccc(OCc2ccccc2)cc1)N1CCN2C(=O)c3ccccc3C12c1ccccc1` (centres undefined), the activity remaining is 75.1%.

Regarding `O=C(c1ccc(SC(F)(F)F)cc1)N1CCN2C(=O)c3ncccc3C12c1ccccc1` (centres undefined), the activity remaining was 62.1%.

Turning to `Cc1ccc(C(=O)N2CCN3C(=O)c4ccccc4C23c2ccc(C)cc2)cc1` (centres undefined), the activity remaining was 49.1% (active).
